Bioassay records from PubChem.
Most compounds without a hit are left out; they make up all but 6.7% or so of the library.
C diff HTS = C. difficile growth inhibitors, primary screen, HTS; AID 1259249, 2017; growth activity, negative = inhibition, % at 16 µg/mL (by protocol); actives 0.25% (n = 86,000); Clostridium difficile clinical isolate growth, OD600, 24 h; stronger effect = lower value;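 active = mean growth activity at or below -80% and every replicate also at or below -80%; inconclusive = mean at or below -80% but some replicate above -80%; inactive = mean growth activity above -80%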;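 also: 0% = DMSO wells and -100% = levofloxacin 16 µg/mL wells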
T cruzi growth-1 = T. cruzi intracellular proliferation inhibitors, primary screen, cell-based, beta-gal Tulahuen parasites, NIH3T3 host, luminescence; T. cruzi beta-gal in NIH3T3, GalScreen luminescence, 90 h; inhibition, % at 8.34 µM; actives 5.9% (n = 77,000);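 active = mean inhibition above about 93%, with at least 55% of replicates each passing it, limit read from the data, passing the limit was not always enough; inconclusive = only one of those two conditions holds; inactive = neither condition holds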
Pf Dd2 inh = P. falciparum Dd2 growth inhibitors, primary screen, SYBR Green fluorescence, single dose replicates; 72 h; stronger effect = lower value; activity change, % at 10 µM; actives 2.3% (n = 94,000); AID 1159554, 2015; in the data active = activity change below about -80%; inconclusive = no clear call, values can overlap the other calls
T cruzi growth-2 = T. cruzi intracellular proliferation inhibitors, confirmation, cell-based, NIH3T3 host, beta-gal parasite, luminescence, cherry-pick | actives 72% (n = 5,600) | shares compounds with T cruzi growth-1 | inhibition, % at 8.35 µM | AID 651739, 2012 | T. cruzi beta-gal in NIH3T3, GalScreen luminescence, 90 h;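 active = mean replicate inhibition above about 95% and at least 55% of replicates individually reaching it, limit read from the data; inconclusive = only one of the two criteria is met; inactive = neither criterion is met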
T cruzi growth-3 = inhibitors of intracellular T. cruzi replication, confirmation, NIH3T3 host cells, beta-gal parasites, cherry-pick, set 2 | shares compounds with T cruzi growth-1 | T. cruzi beta-gal in NIH3T3, GalScreen luminescence, 90 h | inhibition, % at 2.09 µM | actives 21% (n = 5,600);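 active = mean inhibition above about 95%, with at least 55% of replicates also reaching it, limit read from the data; inconclusive = meets just one of the two conditions; inactive = meets neither condition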;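 also: plate controls were neutral control median for no effect and positive control median for full effect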
3T3 cytotox = cytotoxicity in mouse NIH/3T3 fibroblasts, confirmation, cytotoxicity control for T. cruzi proliferation inhibitor project, cell-based, cherry-pick, single point | shares compounds with T cruzi growth-1 | cytotoxicity (signal decrease), % at 8.35 µM | AID 651742, 2012 | NIH/3T3 viability, CellTiter-Glo ATP luminescence, 90 h | actives 14% (n = 5,600);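 active = mean signal decrease across replicates above about 35% based on untreated-well scatter, with enough replicates individually passing, limit read from the data; inconclusive = no rule stated though some were filed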;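 also: 0% = median of neutral control wells and 100% = median of positive control wells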
3T3 cytotox 2 = NIH/3T3 fibroblast cytotoxicity, confirmation, cytotoxicity control, cell-based, cherry-pick, single point, set 2 | actives 56% (n = 5,600) | AID 651744, 2012 | inhibition, % at 24.9 µM | NIH/3T3 viability, CellTiter-Glo ATP luminescence, 90 h | shares compounds with T cruzi growth-1;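 active = mean loss of cell viability signal at or above a set limit, and enough replicates individually reaching it; inconclusive = meets only the mean limit or only the replicate share; inactive = meets neither condition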;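 also: 0% = median of neutral control wells and 100% = median of positive control wells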
* = called active by the depositor; ? = inconclusive; · = not tested or not shown.

SMILES | C diff HTS | T cruzi growth-1 | Pf Dd2 inh | T cruzi growth-2 | T cruzi growth-3 | 3T3 cytotox | 3T3 cytotox 2
C[C@@H]1CCCCO[C@H](CN(C)Cc2ccc3c(c2)OCO3)[C@@H](C)CN([C@H](C)CO)C(=O)c2cc(NS(=O)(=O)c3ccccc3)ccc2O1 | · | · | -21.8 | · | · | · | ·
CN(C)CC#Cc1ccc([C@H]2[C@@H](CO)N3C(=O)CN(C(=O)c4ccccc4)C[C@H]23)cc1 | 1.4 | · | 27.3 | · | · | · | ·
O=C1CNC[C@@H]2[C@H](c3ccc(C#Cc4cccnc4)cc3)[C@@H](CO)N12 | 15.4 | · | 0.1 | · | · | · | ·
COc1cccc(S(=O)(=O)N[C@@H]2CC[C@H](CC(=O)NCc3ccccc3)O[C@@H]2CO)c1 | 1.5 | 9.2 | -5.0 | · | · | · | ·
C[C@H](CO)N1C[C@H](C)[C@H](CN(C)S(=O)(=O)c2ccc(F)cc2)OCCCC[C@H](C)Oc2ccc(N(C)C)cc2C1=O | -0.7 | ? | -39.9 | 95.9* | 24.4 | -11.8 | -20.6
C[C@@H]1CCCCO[C@@H](CN(C)Cc2ccncc2)[C@H](C)CN([C@@H](C)CO)C(=O)c2cc(NS(=O)(=O)c3cn(C)cn3)ccc2O1 | -3.2 | -114.2 | 48.4 | · | · | · | ·
COc1ccc(CN(C)C[C@H]2OCCCC[C@H](C)Oc3ccc(NC(=O)Nc4ccc(C(F)(F)F)cc4)cc3C(=O)N([C@@H](C)CO)C[C@H]2C)cc1 | 8.3 | 59.2 | -74.5 | · | · | · | ·
C[C@H](CO)N1C[C@H](C)[C@@H](CN(C)C)OCc2ccccc2-c2c(n(C)c3ccccc23)C1=O | -2.6 | ? | -22.6 | 12.3 | 24.8 | -4.0 | 12.8
Cc1ccc(S(=O)(=O)N(C)C[C@H]2Oc3ccc(NC(=O)NC4CCCCC4)cc3CC(=O)N([C@@H](C)CO)C[C@H]2C)cc1 | -0.9 | 2.8 | -8.5 | · | · | · | ·
C[C@@H]1CN([C@@H](C)CO)C(=O)c2cc(NS(=O)(=O)c3ccc(Cl)cc3)ccc2O[C@@H](C)CCCCO[C@H]1CN(C)C(=O)Nc1cccc2ccccc12 | -9.0 | 96.4* | -76.7 | 107.3* | 101.8* | -13.0 | 12.6
O=C(Nc1nccs1)[C@H]1[C@H](CO)[C@H]2Cn3c(cccc3=O)[C@@H]1N2C(=O)C1CCC1 | 2.5 | 8.1 | 2.2 | · | · | · | ·
O=C(C[C@H]1C[C@H]2c3cc(NC(=O)NC4CCCC4)ccc3O[C@H]2[C@H](CO)O1)NCCN1CCCCC1 | -0.3 | 23.3 | 5.7 | · | · | · | ·
Cn1cnc(S(=O)(=O)N2CCCCN3[C@H](C2)[C@H](c2ccc(-c4ccc(F)cc4)cc2)[C@@H]3CO)c1 | -1.9 | 48.2 | 24.0 | · | · | · | ·
CC(C)NC(=O)Nc1ccc2c(c1)C(=O)N([C@H](C)CO)C[C@H](C)[C@@H](CN(C)C(=O)Nc1cccc3ccccc13)OCCCC[C@H](C)O2 | -18.3 | -58.1 | -44.2 | · | · | · | ·
C[C@H](CO)N1C[C@H](C)[C@@H](CN(C)Cc2ccc(C(F)(F)F)cc2)Oc2ccc(NC(=O)CCN3CCOCC3)cc2CC1=O | -12.6 | 83.7 | -32.4 | · | · | · | ·
COc1ccccc1C#Cc1ccc2c(c1)[C@H]1[C@H](CCN1C(=O)c1cccc(F)c1)[C@H](CO)N2 | -0.8 | ? | -74.2 | 100.9* | 86.8 | 33.0 | 104.0*
COc1ccccc1S(=O)(=O)N[C@@H]1C=C[C@H](CC(=O)NCc2cc(F)cc(F)c2)O[C@@H]1CO | · | 29.8 | 1.4 | · | · | · | ·
COCC#Cc1ccc2c(c1)O[C@@H](CN(C)S(=O)(=O)c1cccc(F)c1)[C@H](C)CN([C@@H](C)CO)S2(=O)=O | 1.2 | 64.3 | -72.7 | · | · | · | ·
C[C@@H]1CN([C@H](C)CO)S(=O)(=O)c2ccc(-c3ccccc3)cc2O[C@H]1CN(C)Cc1cccnc1 | -5.1 | 91.9* | -63.4 | 87.2 | 88.7 | 59.1* | 100.9*
COc1ccccc1C#Cc1ccc2c(c1)O[C@@H](CN(C)Cc1ccccc1)[C@H](C)CN([C@H](C)CO)S2(=O)=O | 15.0 | 118.2* | -73.8 | ? | 111.9* | 45.3* | 106.0*
Cc1noc(C)c1NC(=O)Nc1ccc2c(c1)C(=O)N([C@H](C)CO)C[C@H](C)[C@H](CN(C)S(=O)(=O)c1ccc(Cl)cc1)OCCCC[C@H](C)O2 | -24.2 | ? | -66.9 | 55.2 | -42.6 | -20.5 | -30.4
Cc1noc(C)c1S(=O)(=O)Nc1ccc2c(c1)C(=O)N([C@@H](C)CO)C[C@@H](C)[C@H](CN(C)Cc1ccc(C(=O)O)cc1)OCCCC[C@H](C)O2 | -28.1 | 17.8 | -9.8 | · | · | · | ·
CCCNC(=O)Nc1ccc2c(c1)C(=O)N(C)C[C@H](OC)[C@H](C)CN(CC1CCCC1)[C@H](C)CO2 | · | -55.2 | · | · | · | · | ·
C/C=C/c1cnc2c(c1)C(=O)N([C@@H](C)CO)C[C@@H](C)[C@@H](CN(C)Cc1cncnc1)O2 | -2.1 | · | 50.4 | · | · | · | ·
C[C@H](CO)N1C[C@H](C)[C@H](CN(C)C(=O)Nc2ccc(F)cc2)Oc2ncc(C#Cc3ccccc3)cc2C1=O | · | 109.8* | -66.8 | 80.2 | 30.7 | 57.0* | 102.9*
SMILES | C diff HTS | T cruzi growth-1 | Pf Dd2 inh | T cruzi growth-2 | T cruzi growth-3 | 3T3 cytotox | 3T3 cytotox 2
Cc1noc(C)c1S(=O)(=O)Nc1ccc2c(c1)C(=O)N([C@H](C)CO)C[C@H](C)[C@@H](CN(C)Cc1ccc(C(F)(F)F)cc1)OCCCC[C@H](C)O2 | · | 99.6* | -11.6 | 110.3* | 106.7* | 5.5 | 105.3*
C[C@H](CO)N1C[C@H](C)[C@H](CN(C)C(=O)Nc2ccccc2)Oc2ncc(C#Cc3ccccc3)cc2C1=O | 17.6 | 73.1 | -47.5 | · | · | · | ·
O=C(C[C@H]1C[C@@H]2c3cc(NC(=O)NC4CCCCC4)ccc3O[C@@H]2[C@@H](CO)O1)NCC1CC1 | · | -16.1 | -6.7 | · | · | · | ·
CN1C(=O)c2cc(NC(=O)Nc3ccccc3)ccc2OC[C@H]2O[C@@H](CC(=O)O)CC[C@@H]21 | -1.1 | 3.5 | · | · | · | · | ·
CC(C)CC#Cc1ccc([C@@H]2[C@H](CO)N3CCCCN(C(=O)c4ccc5c(c4)OCO5)C[C@@H]23)cc1 | 20.1 | 106.2* | -41.8 | 103.6* | 64.0 | 31.4 | 104.9*
COc1ccc(S(=O)(=O)Nc2ccc3c(c2)C(=O)N([C@H](C)CO)C[C@@H](C)[C@H](CN(C)S(=O)(=O)c2ccc(OC)cc2)OCCCC[C@H](C)O3)cc1 | -2.8 | 99.8* | -73.8 | 107.4* | 61.5 | 17.6 | 4.7
C[C@@H]1CN([C@H](C)CO)C(=O)c2cc(NC(=O)CCC(F)(F)F)ccc2O[C@@H](C)CCCCO[C@@H]1CN(C)C | -1.6 | 11.1 | 20.3 | · | · | · | ·
C[C@H](CO)N1C[C@H](C)[C@@H](CN(C)C(=O)Nc2ccc(F)cc2)Oc2c(NC(=O)c3ccc(-c4nccs4)cc3)cccc2C1=O | -2.6 | -10.5 | 5.0 | · | · | · | ·
C[C@H](CO)N1C[C@H](C)[C@@H](CN(C)Cc2ccc(Cl)c(Cl)c2)Oc2ccc(NS(=O)(=O)c3cccs3)cc2CC1=O | 15.9 | 90.2 | -7.9 | · | · | · | ·
C[C@H](CO)N1C[C@H](C)[C@@H](CN(C)CC2CCOCC2)Oc2cc(C#CC3CC3)ccc2S1(=O)=O | -1.9 | 76.9 | -26.3 | · | · | · | ·
